In general, inhibition refers to the relative decrease from the control value, in per cent.

SMILES strings stand for the structures. In all, about 340,000 compounds went through this assay and about 1,000 (0.29%) were called active. Cut-off read from the data, not from the text of the source: inconclusive = inhibition above about 27% without an active follow-up result; inactive = below that. A selection follows. Measured potencies and affinities stand elsewhere.

A short description of this assay: NS1A inhibition, H1N1 influenza, cell based functional assay (AID 504329). As to conditions: percent inhibition, at 12.5 µM, hits give high values.
For `CN(C(=O)CN1C(=O)c2cc(Cl)c(Cl)cc2C1=O)C1CCS(=O)(=O)C1` (stereo unspecified), the inhibition is -4.84% (inactive).

For `CCn1nc([N+](=O)[O-])c(C(C#N)c2nc3ccccc3n2C)c(Cl)c1=O` (stereo unspecified), the inhibition is 0.82% (inactive). With `Cn1nc([N+](=O)[O-])c(C(C#N)c2ccccn2)c(Cl)c1=O` (stereo unspecified), the inhibition is 7.2% (inactive).

For the compound `Cn1nc([N+](=O)[O-])c(C(C#N)c2nc3ccccc3n2C)c(Cl)c1=O` (stereo unspecified), the inhibition is 3.66% (inactive). As to `CCCn1nc([N+](=O)[O-])c(C(C#N)c2nc3ccccc3o2)c(Cl)c1=O` (stereo unspecified), the inhibition was 17.6% (inactive). With `Cc1cc(C)cc(NC(=O)C(OC(=O)c2sccc2C)c2ccccc2)c1` (stereo unspecified), the inhibition is -3.16% (inactive). For `COc1ccc(S(=O)(=O)N2CCCC2C(=O)NCc2ccccc2Cl)cc1` (stereo unspecified), the inhibition was -6.48% (inactive).

On to `CC1(C)CC(=O)C2=C(C1)OC(=O)CC2c1cccs1` (stereo unspecified), for which the inhibition was -6.75% (inactive). In the case of `CCN(CC)S(=O)(=O)c1ccc(Cl)c(NC(=O)COC(=O)c2c(C)noc2C)c1`, the inhibition was -8.29% (inactive).

`COc1ccc2nc(SC(C)C(=O)NCC(=O)Nc3ccc(F)c(F)c3F)[nH]c2c1` (stereo unspecified): the inhibition is -9.36% (inactive).

In the case of `C/C(=N\NC(=O)CN1CCN(Cc2ccccc2)CC1)c1cccs1`, the inhibition was 0.29% (inactive). In the case of `O=C(CNC(=O)c1ccccc1F)OCCCOC(=O)CNC(=O)c1ccccc1F`, the inhibition is -5.51% (inactive). Regarding `NC(=O)COC(=O)/C=C/c1ccc(S(=O)(=O)N2CCCCCC2)cc1`, the inhibition is 5.4% (inactive). `C[C@H]1CCC[C@]2(O[C@H](CCO)C[C@@H](O)[C@@H]2O)O1`: the inhibition is -6.34% (inactive). Take `Cc1nc(C(F)(F)F)c(C(=O)NC(=O)Nc2ccccc2)s1`: the inhibition is -2.55% (inactive). Under `Cc1nc(C(F)(F)F)c(C(=O)N/N=C(\N)c2cccnc2)s1` stands -4.6% (inactive); under `COc1ccccc1Oc1ncnc2c1cnn2-c1ccccc1`, -2.97% (inactive); under `CCOC(=O)N1CCc2c(sc(NC(=O)C3COc4ccccc4O3)c2C(N)=O)C1` (stereo unspecified), -11.4% (inactive).

In the case of `C#CCOCCOCCOCCNc1nc(N2CCN(C(=O)CCCCCCCCCCNC(=O)[C@H]([C@@H](C)CC)n3cc(CCCCCN)nn3)CC2)nc(N2CCN(C(=O)CCCCCCCCCCNC(=O)[C@H](CO)n3cc(CCCCCN)nn3)CC2)n1`, the inhibition is 22.1% (inactive). Under `C#CCOCCOCCOCCNc1nc(N2CCN(C(=O)CCCCCCCCCCNC(=O)[C@H]([C@@H](C)CC)n3cc(CCCCN=C(N)N)nn3)CC2)nc(N2CCN(C(=O)CCCCCCCCCCNC(=O)[C@H](CO)n3cc(CCCSC)nn3)CC2)n1` stands -16.7% (inactive); under `O=C(COC(=O)c1ccc2ncsc2c1)NC(=O)c1ccccc1`, -8.75% (inactive).
